SMILES strings stand for the structures. Several values for one entry are separate records, joined by “and”; a condition that tells them apart may be missing. Identical values can stand only once. About 79,000 compounds went through this panel and 15% of them were active in at least one assay; those are over-represented in the sample as a whole. Where a structure was tested more than once in an assay, its records may differ in their call. Activity calls are given as the source filed them. Cut-off read from the data, not from the text of the source: active = growth inhibition above about 70%; inactive = the rest.

Assay [1] is described as follows: NCI Yeast Anticancer Drug Screen. Data for the rad50 strain (AID 155).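 Note: 0% = growth of vehicle-only cultures of the same strain.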 The conditions noted are these: S. cerevisiae rad50 strain growth inhibition, stronger effect = higher value. Summed up:
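Readout: growth inhibition relative to vehicle-treated cultures. Compound exposure was carried out in a genetically defined yeast strain deficient in DNA damage repair.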

The nature of assay [2]: NCI Yeast Anticancer Drug Screen. Data for the mec2-1 strain (AID 157). The conditions noted are these: S. cerevisiae mec2-1 strain, stronger effect = higher value. Summed up:
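Cells of the genetically defined mec2-1 yeast strain are incubated with test compound. Inhibition of growth is calculated against vehicle-treated controls.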

The nature of assay [3]: NCI Yeast Anticancer Drug Screen. Data for the sgs1 mgt1 strain (AID 161).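 Note: 0% = growth of cultures given vehicle only.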 Conditions: S. cerevisiae sgs1 mgt1 strain, stronger effect = higher value. The essentials:
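Read-out: growth inhibition vs vehicle controls. Cells: mutant yeast strain deficient in DNA damage repair.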

Assay [4] is described as follows: NCI Yeast Anticancer Drug Screen. Data for the cln2 rad14 strain (AID 165).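 Note: 0% = growth equal to vehicle treated cultures.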 The conditions noted are these: S. cerevisiae cln2 rad14 strain, stronger effect = higher value. Summed up:
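The screen exposed genetically defined yeast (cln2 rad14) to test compounds and scored growth inhibition relative to vehicle-treated controls.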

The nature of assay [5]: NCI Yeast Anticancer Drug Screen. Data for the bub3 strain (AID 167). The conditions noted are these: S. cerevisiae bub3 mutant strain, stronger effect = higher value. The essentials:
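Readout: yeast growth inhibition, expressed relative to vehicle-only wells. The test organism is a mutant strain from a panel with lesions in DNA repair or checkpoint genes.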

A short description of assay [6]: NCI Yeast Anticancer Drug Screen. Data for the mlh1 rad18 strain (AID 175). The conditions noted are these: S. cerevisiae mlh1 rad18 strain growth inhibition, stronger effect = higher value. The essentials: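 Compound-treated yeast growth, normalised to vehicle controls. Strain bears defined DNA repair mutations.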
The mark [7] stands for this setting: at 5.0 µM (retest, dose inferred, filed as 0.5).
Setting [8] is: at 50.0 µM (retest, dose inferred, filed as 5.0).

As for `CC(=O)OC1CC2C(C)(C)C(=O)C=C[C@]2(C)C2CCC3(C)C(=CC(=O)C3c3ccoc3)[C@]12C` (stereo partly specified), the growth inhibition in assay [1] (setting [7]) is -4% (inactive); in assay [1] (setting [8]) it was 40% (inactive); in assay [1] (at 50.0 µM), 65.4% (inactive); in assay [2] (setting [7]) it was -8% (inactive); in assay [2] (setting [8]) it was 38% (inactive); in assay [2] (at 50.0 µM), 65.3% (inactive). Besides, the growth inhibition is -1% (inactive) in assay [3] (setting [7]); 86% (active) in assay [3] (setting [8]); 87% (active) in assay [3] (at 50.0 µM); 19% (inactive) in assay [4] (setting [7]); 52% (inactive) in assay [4] (setting [8]); 18.7% (inactive) in assay [4] (at 50.0 µM). The growth inhibition is 7% (inactive) in assay [5] (setting [7]); 58% (inactive) in assay [5] (setting [8]); 56.9% (inactive) in assay [5] (at 50.0 µM); -1% (inactive) in assay [6] (setting [7]); 52% (inactive) in assay [6] (setting [8]); 56.4% (inactive) in assay [6] (at 50.0 µM).
As for `O=[N+]([O-])c1ccc(N/N=C(/C=N/Nc2ccc([N+](=O)[O-])cc2)C(O)C(O)C(O)CO)cc1` (stereo unspecified), the growth inhibition in assay [1] (setting [7]) was 44% (inactive) and 67% (inactive); in assay [1] (setting [8]) it was 97% (active) and 96% (active); in assay [1] (at 50.0 µM), 97.7% (active) and 97.2% (active); in assay [2] (setting [7]), 48% (inactive) and 55% (inactive); in assay [2] (setting [8]), 99% (active) and 98% (active); in assay [2] (at 50.0 µM) it was 97.8% (active) and 97.7% (active). In addition, the growth inhibition is 44% (inactive) and 79% (active) in assay [3] (setting [7]); 98% (active) in assay [3] (setting [8]); 97.7% (active) and 97% (active) in assay [3] (at 50.0 µM); 10% (inactive) and 27% (inactive) in assay [4] (setting [7]); 94% (active) and 96% (active) in assay [4] (setting [8]); 98% (active) and 97.8% (active) in assay [4] (at 50.0 µM). The growth inhibition in assay [5] (setting [7]) was 73% (active) and 90% (active); in assay [5] (setting [8]) it was 98% (active); in assay [5] (at 50.0 µM), 98.2% (active) and 98.9% (active); in assay [6] (setting [7]) it was 70% (active) and 77% (active); in assay [6] (setting [8]) it was 98% (active); in assay [6] (at 50.0 µM) it was 98.2% (active) and 97.6% (active).
Consider `CC(c1ccccc1)c1ccc(O)cc1` (stereo unspecified), for which the growth inhibition was 0% (inactive) in assay [1] (setting [7]); 73% (active) in assay [1] (setting [8]); 46.9% (inactive) and 86.5% (active) in assay [1] (at 50.0 µM); -3% (inactive) in assay [2] (setting [7]); 57% (inactive) in assay [2] (setting [8]); 33.2% (inactive) and 81% (active) in assay [2] (at 50.0 µM). Also, the growth inhibition is -1% (inactive) in assay [3] (setting [7]); 49% (inactive) in assay [3] (setting [8]); 6.55% (inactive) and 85.7% (active) in assay [3] (at 50.0 µM); 0% (inactive) in assay [4] (setting [7]); 56% (inactive) in assay [4] (setting [8]); 24.6% (inactive) and 65.2% (inactive) in assay [4] (at 50.0 µM). Besides, the growth inhibition is -9% (inactive) in assay [5] (setting [7]); 51% (inactive) in assay [5] (setting [8]); 40.4% (inactive) and 66.4% (inactive) in assay [5] (at 50.0 µM); 0% (inactive) in assay [6] (setting [7]); 90% (active) in assay [6] (setting [8]); 53.2% (inactive) and 92.3% (active) in assay [6] (at 50.0 µM).
With `Cc1cc([N+](=O)[O-])c(C)c2c1[nH]c1ccc(O)cc12`, the growth inhibition in assay [1] (setting [7]) was 52% (inactive); in assay [1] (setting [8]) it was 93% (active); in assay [1] (at 50.0 µM), 87% (active); in assay [2] (setting [7]) it was 46% (inactive); in assay [2] (setting [8]), 94% (active); in assay [2] (at 50.0 µM), 88.8% (active). Further, the growth inhibition in assay [3] (setting [7]) is 23% (inactive); in assay [3] (setting [8]), 94% (active); in assay [3] (at 50.0 µM) it was 88.2% (active); in assay [4] (setting [7]), 50% (inactive); in assay [4] (setting [8]), 96% (active); in assay [4] (at 50.0 µM), 85.5% (active). In addition, the growth inhibition in assay [5] (setting [7]) is 78% (active); in assay [5] (setting [8]) it was 96% (active); in assay [5] (at 50.0 µM) it was 88.8% (active); in assay [6] (setting [7]) it was 73% (active); in assay [6] (setting [8]), 95% (active); in assay [6] (at 50.0 µM) it was 82.7% (active).
With `CC(=O)c1ccc2ccc3ccc(O)cc3c2c1`, the growth inhibition in assay [1] (setting [7]) was 1% (inactive); in assay [1] (setting [8]), 97% (active); in assay [1] (at 50.0 µM), 88.5% (active); in assay [2] (setting [7]), 11% (inactive); in assay [2] (setting [8]), 97% (active); in assay [2] (at 50.0 µM), 80.5% (active). The growth inhibition is 2% (inactive) in assay [3] (setting [7]); 96% (active) in assay [3] (setting [8]); 82.2% (active) in assay [3] (at 50.0 µM); -5% (inactive) in assay [4] (setting [7]); 97% (active) in assay [4] (setting [8]); 72.8% (active) in assay [4] (at 50.0 µM). Further, the growth inhibition in assay [5] (setting [7]) is -27% (inactive); in assay [5] (setting [8]), 98% (active); in assay [5] (at 50.0 µM) it was 90.2% (active); in assay [6] (setting [7]), 6% (inactive); in assay [6] (setting [8]), 97% (active); in assay [6] (at 50.0 µM) it was 89.2% (active).
Turning to `COc1cccc2c1C(=O)c1c(O)c3c(c(O)c1C2=O)C[C@@](O)(C(=O)CO)C[C@@H]3OC1CC(N)C(O)C(C)O1` (stereo partly specified), the growth inhibition is 91% (active) and 50% (inactive) and -5% (inactive) in assay [1] (setting [7]); 99% (active) and 94% (active) and 0% (inactive) in assay [1] (setting [8]); 92.2% (active) and 94.8% (active) and 20.2% (inactive) in assay [1] (at 50.0 µM); 41% (inactive) and 20% (inactive) and -6% (inactive) in assay [2] (setting [7]); 99% (active) and 82% (active) and -16% (inactive) in assay [2] (setting [8]); 93.7% (active) and 52.2% (inactive) and -26% (inactive) in assay [2] (at 50.0 µM). Moreover, the growth inhibition was 53% (inactive) and 15% (inactive) and 4% (inactive) in assay [3] (setting [7]); 99% (active) and 88% (active) and -2% (inactive) in assay [3] (setting [8]); 94.6% (active) and 88% (active) and 5% (inactive) in assay [3] (at 50.0 µM); 25% (inactive) and 5% (inactive) and -23% (inactive) in assay [4] (setting [7]); 98% (active) and 49% (inactive) and 1% (inactive) in assay [4] (setting [8]); 90.5% (active) and 11.1% (inactive) and 91.5% (active) in assay [4] (at 50.0 µM). Also, the growth inhibition in assay [5] (setting [7]) was 57% (inactive) and 2% (inactive) and 22% (inactive); in assay [5] (setting [8]), 98% (active) and 72% (active) and 17% (inactive); in assay [5] (at 50.0 µM) it was 93.7% (active) and 88.8% (active) and -40.1% (inactive); in assay [6] (setting [7]) it was 69% (inactive) and 44% (inactive) and -8% (inactive); in assay [6] (setting [8]) it was 98% (active) and 84% (active) and -10% (inactive); in assay [6] (at 50.0 µM), 92.8% (active) and 89.8% (active) and 46.3% (inactive).
As for `Oc1c(Cl)cc(Cl)c(Cl)c1Cl`, the growth inhibition is -2% (inactive) and 11% (inactive) in assay [1] (setting [7]); 94% (active) and 98% (active) in assay [1] (setting [8]); 85.2% (active) and 98.3% (active) in assay [1] (at 50.0 µM); 8% (inactive) and 14% (inactive) in assay [2] (setting [7]); 96% (active) and 98% (active) in assay [2] (setting [8]); 94.3% (active) and 99.6% (active) in assay [2] (at 50.0 µM). The growth inhibition in assay [3] (setting [7]) was -3% (inactive) and 3% (inactive); in assay [3] (setting [8]) it was 98% (active) and 86% (active); in assay [3] (at 50.0 µM) it was 80.5% (active) and 99.3% (active); in assay [4] (setting [7]), 11% (inactive) and -10% (inactive); in assay [4] (setting [8]) it was 98% (active) and 97% (active); in assay [4] (at 50.0 µM), 89.7% (active) and 98.5% (active). Further, the growth inhibition in assay [5] (setting [7]) is -3% (inactive) and 39% (inactive); in assay [5] (setting [8]) it was 85% (active) and 96% (active); in assay [5] (at 50.0 µM), 88.8% (active) and 99.1% (active); in assay [6] (setting [7]), 4% (inactive) and 7% (inactive); in assay [6] (setting [8]), 92% (active) and 96% (active); in assay [6] (at 50.0 µM), 93.8% (active) and 98.7% (active).

The values above are taken from PubChem BioAssay (NCI).
